Laboratory results: PubChem BioAssay (NCATS)
Inconclusive results are not listed. Values without a mark were called inactive. The source made the active and inactive calls. The call rests on the fitted dose curve; in most records, active means well fitted inhibition curve with a large enough effect; inconclusive means small, poorly fitted or top-dose-only effect; inactive means flat fitted curve, though single readings scatter. Where a SMILES comes first, the peptide text is derived from it. The star is where a group is joined. AFC = O=c1cc(C(F)(F)F)c2ccc(N*)cc2o1

Test: P-glycoprotein substrates identified in KB-8-5-11 adenocarcinoma cell line, qHTS therapeutic library screen (AID 1346987); further: nearly all actives have a fitted effect of over 65% in size
Conditions: KB-8-5-11 (P-gp overexpressing) viability, CellTiter-Glo, 72 h; series mostly up to 44.5 µM; activity change, negative = cytotoxicity: at the top concentration
In short: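 Compounds are pinned in dose-response onto KB-8-5-11 cells (500 cells/well, colchicine-free medium) and left 72 h at 37 degree C. CellTiter-Glo luminescence then yields AC50 values.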
On the % scale 0 is the no-effect control and ±100 the full control effect.

Row | SMILES | activity change, negative = cytotoxicity | Potency | outcome
1 | CC1(C)CC2C3=CCC4C5(C)CCC(OC6OC(C(=O)O)C(O)C(O)C6OC6OC(CO)C(O)C(O)C6OC6OC(CO)C(O)C(O)C6O)C(C)(CO)C5CCC4(C)C3(C)CCC2(C)C(OC2OCC(O)C(OC3OC(CO)C(O)C(O)C3O)C2O)C1O (configuration not stated) | 1.76% [at 9.29 µM] | – | –
2 | CC(=O)N[C@@H](CC(C)C)C(=O)N[C@@H](CCC(=O)O)C(=O)N[C@@H](CCC(=O)O)C(=O)N[C@@H](CC(=O)O)C(=O)Nc1ccc2c(C(F)(F)F)cc(=O)oc2c1 (Ac-LEED-{AFC}) | 0.209% | – | –
3 | Cc1c(C)c2c(c(C)c1O)CC[C@@](C)(CCC[C@H](C)CCC[C@H](C)CCCC(C)C)O2 | – | inactive | –
4 | COc1ccc(C[C@H](N)C(=O)N[C@H]2[C@@H](O)[C@H](n3cnc4c(N(C)C)ncnc43)O[C@@H]2CO)cc1 | -6.91% | – | –
5 | CC1(C)C[C@H]2C3=CCC4[C@@]5(C)CC[C@H](O[C@H]6O[C@H](C(=O)O)[C@@H](O)[C@H](O)[C@H]6O[C@H]6O[C@H](CO)[C@@H](O)[C@H](O)[C@H]6O[C@@H]6O[C@H](CO)[C@@H](O)[C@H](O)[C@H]6O)[C@](C)(CO)C5CC[C@@]4(C)[C@]3(C)CC[C@@]2(C)[C@H](O[C@@H]2OC[C@H](O)[C@H](OC3O[C@H](CO)[C@@H](O)[C@H](O)[C@H]3O)[C@H]2O)[C@@H]1O (some centres not stated) | – | – | inactive [at 9.29 µM]
6 | Cc1[nH]cnc1C1CCN(c2nc3cccc4c3n2CCC4=O)CC1 | – | – | inactive
7 | FC(F)(F)c1cc(C(F)(F)F)c2ccc3nc(-c4nnco4)cn3c2n1 | 5.16% | – | –
